The sample as a whole holds a higher share of hits than the screen did.
ROC1-CUL1 inh = human ROC1-CUL1 E3 ligase inhibition; P62877+Q13616; in vitro K48 di-Ub FRET, acceptor:donor ratio, 45 min; inhibition, % at 10 µM; actives 0.6% (n = 140,000); in the data active = inhibition above about 25%
Starred values were filed as active, the others as inactive.

Screening Cc1cccc2cc(-c3ccccn3)nc(N)c12 returned ROC1-CUL1 inh -2.
Cc1cc(/C=c2/sc3n(c2=O)C(c2ccc(F)cc2)C2=C(N=3)c3ccccc3CC2)c(C)n1-c1ccc(C(=O)O)cc1 (configuration not stated) was read as ROC1-CUL1 inh 0.
For N#Cc1ccc(-c2ccccn2)nc1SC/C=C/c1ccccc1 the results were ROC1-CUL1 inh -1.
O=C(O)C(Cc1ccccc1)N1C(=O)/C(=C/c2ccc(Cl)cc2)SC1=S (configuration not stated) was read as ROC1-CUL1 inh 79*.
`C=CCn1c(SCC(=O)Nc2sc(C(=O)OCC)c(C)c2C(=O)OCC)nc2scc(-c3ccco3)c2c1=O` gave ROC1-CUL1 inh 8.
OCc1ccccc1C#Cc1ccccc1 was read as ROC1-CUL1 inh 1.
`COc1cc(/C=C2\C(=O)NN(c3ccccc3)C2=O)cc(I)c1OCc1ccc(Cl)c(Cl)c1` gave ROC1-CUL1 inh 12.
Screening CSc1nsc(SCSc2nc(SC)ns2)n1 returned ROC1-CUL1 inh 36*.
For C=CCOc1ccc(Br)cc1/C=C/c1[nH]c(=O)[nH]c(=O)c1[N+](=O)[O-] the results were ROC1-CUL1 inh 42*.
Oc1c(Cl)c(Cl)c2c(c1Cl)CC(Nc1ccc3ncccc3c1)O2 (configuration not stated) was read as ROC1-CUL1 inh 81*.
For COc1cc(CN2CCc3nnc(CNC(=O)c4cccc(F)c4)n3CC2)cc(OC)c1 the results were ROC1-CUL1 inh 8.
Screening CCC(C)c1ccc(NC(=O)c2ccc(OC(F)F)c(OC)c2)cc1 (configuration not stated) returned ROC1-CUL1 inh 0.
For O=C(O)c1ccc(Cn2cc(Br)c([N+](=O)[O-])n2)cc1 the results were ROC1-CUL1 inh -2.
For CCOC(=O)c1nn(-c2ccc3c(c2)OCCO3)cc1O the results were ROC1-CUL1 inh 2.
`C=CCn1c(=O)c2c(nc3[nH]c(C)cn32)n(C)c1=O` gave ROC1-CUL1 inh -6.
Screening O=C(Cn1cnc2ccccc21)NN=C/C=C\c1ccco1 returned ROC1-CUL1 inh -6.
`CSCCCNC(=O)C1CCC(=O)N(CCc2cccc(F)c2)C1` (configuration not stated) gave ROC1-CUL1 inh -2.
O=S(=O)(O)c1cccc2cc(O)ccc12 was read as ROC1-CUL1 inh 9.
For Cc1ccc(C2c3c(n[nH]c3C)OC(=N)C2C#N)o1 (configuration not stated) the results were ROC1-CUL1 inh 5.
For Cc1ccc(C(=O)c2coc3c2cc(O)c2ccccc23)cc1 the results were ROC1-CUL1 inh -8.
CCc1ccc(/C=C2\C(=O)NN(c3ccc(I)cc3)C2=O)cc1 was read as ROC1-CUL1 inh 17.
Screening CCCCN(C)C(=O)C1CCCN(C2CCN(C3Cc4ccccc4C3)CC2)C1 (configuration not stated) returned ROC1-CUL1 inh 0.
Nc1ccc2cccc(C(=O)O)c2n1 was read as ROC1-CUL1 inh 70*.
CN=C1CC=CC=C(C(=O)/C=C/c2ccc3c(c2)OCO3)C1=O was read as ROC1-CUL1 inh 93*.
CCN1C(=O)C(C=Nc2cccc(Br)c2)C(=O)N(CC)C1=O was read as ROC1-CUL1 inh 7.
`O=C(NC1CCCC1)c1ccc(N2CCC(NCc3ccc4c(c3)OCO4)CC2)cc1` gave ROC1-CUL1 inh -2.
Screening Cc1ccc(CN2C(=O)N=C(Cc3ccsc3)C2=O)cc1 returned ROC1-CUL1 inh 1.
COc1nc(-c2ccco2)nnc1-c1ccccc1 was read as ROC1-CUL1 inh 5.
CC(NC(=O)c1ccc(Br)cc1Br)c1ccccc1 (configuration not stated) was read as ROC1-CUL1 inh 14.
Screening Cc1ccc(N2NC(=O)/C(=C/c3ccc4c(c3)n(C)c(=O)n4C)C2=O)cc1Cl returned ROC1-CUL1 inh 8.
Screening CC(=O)Oc1c(C)c(=O)n(C)c2ccccc12 returned ROC1-CUL1 inh -4.
`COc1ccc2c(c1)C=C1C(=CC(=O)CC1(C)C)O2` gave ROC1-CUL1 inh 111*.
`Cc1nc2ccccc2n(CCCCn2c(=O)c(C)nc3ccccc32)c1=O` gave ROC1-CUL1 inh 5.
CCOc1ccc(/C=C2/C(=O)NN(c3cccc(F)c3)C2=O)cc1OC was read as ROC1-CUL1 inh -5.
COc1ccc(CCN2CCC(CN(C)C(=O)Cn3cncn3)CC2)cc1 was read as ROC1-CUL1 inh 9.
For CCc1ccc(CN2CCC(n3cc(C(C)(C)N)nn3)CC2)cc1 the results were ROC1-CUL1 inh 6.
For CCCCn1cc(-c2cc(C(=O)N3CCOCC3)c3cccc(C)c3n2)cn1 the results were ROC1-CUL1 inh 4.
`Cc1ccc(-c2[nH]nc3c2C(c2ccc(Br)cc2)C(C#N)C(=N)O3)c(C)c1` (configuration not stated) gave ROC1-CUL1 inh -1.
Screening Cc1c(C(=O)Nc2sc3c(c2C#N)CCC3)cccc1[N+](=O)[O-] returned ROC1-CUL1 inh 2.
`COC(=O)c1cc(-c2ccc(/C=C3/C(=O)NN(c4cccc(Br)c4)C3=O)o2)ccc1Cl` gave ROC1-CUL1 inh 5.
Screening Cc1nc(SCC(=O)Nc2ccc3ccccc3c2)c2c3c(sc2n1)CCCC3 returned ROC1-CUL1 inh 0.
Screening CC(=Nc1nc2ccccc2[nH]1)c1cc(C(=O)Nc2ccccn2)c(C)n(-c2ccccn2)c1=O returned ROC1-CUL1 inh 3.
Screening Cc1c(-c2ccc(O)c(O)c2)oc2ccccc2c1=O returned ROC1-CUL1 inh 93*.
`O=C1C(=Nc2ccc(F)cc2)C(N2CCCCC2)C(=O)c2ccccc21` (configuration not stated) gave ROC1-CUL1 inh 50*.
`O=S(=O)(c1ccc2c(c1)Cc1cc(S(=O)(=O)N(CCO)CCO)ccc1-2)N(CCO)CCO` gave ROC1-CUL1 inh -3.
Cc1ccccc1Cn1cc(C(=O)NCCN2CCNC2=O)nn1 was read as ROC1-CUL1 inh -7.
For COc1ccc(Cl)cc1NC(=O)CSc1nc2sc3c(c2c(=O)n1-c1ccc(C)cc1)CCCC3 the results were ROC1-CUL1 inh -3.
NC(=O)CSc1nnc2n1CCCN2 was read as ROC1-CUL1 inh 10.
For COC(=O)COc1ccc2c(=O)c(Oc3ccccc3)c(C)oc2c1 the results were ROC1-CUL1 inh -6.
For Cn1c2ccccc2c2nsnc21 the results were ROC1-CUL1 inh 5.
Screening CCc1c(C(=O)N2CCN(S(=O)(=O)c3cccs3)CC2)csc1C returned ROC1-CUL1 inh -1.
For CCOc1ccc(N=C2S/C(=C\c3cc(OC)c(OC)cc3Cl)C(=O)N2CC)cc1 the results were ROC1-CUL1 inh -5.
`COC(=O)[C@H]1CC2C(=O)C=C(c3ccccc3)C1N2C` (some centres not stated) gave ROC1-CUL1 inh 39*.
